# According to PubChem BioAssay (NCATS):
# Values joined by “and” are separate entries in the source; they are usually repeats but may differ in a detail not shown here. Equal entries are not always repeated. Results filed as inconclusive are left out. Active and inactive are the calls of the source. Unless noted, the call rests on the fitted dose curve; in most records, active means well fitted curve in the direction sought with a large enough effect; inconclusive means small, poorly fitted or top-dose-only effect, or another doubt; inactive means no such curve, though single readings can be large; an effect the other way counts as inactive or inconclusive.
# Columns and labels:
# [1] = molecular target: Luciferin 4-monooxygenase (Photinus pyralis) (UniProt P08659); test: Biochemical firefly luciferase enzyme assay for NPC (AID 624030);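 further: purified P. pyralis luciferase at 10 nM with luciferin and ATP substrate; 0% = DMSO and -100% = full luciferase inhibition by PTC124 control; nearly all actives have a fitted effect of over 70% in size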
# Method in brief: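 Direct inhibition of firefly luciferase enzyme (10 nM final, 50 mM Tris Acetate) assessed by luminescence within 5 minutes. Percent activity scaled between DMSO and PTC124 positive control, with concentration-effect curves classified by fit quality and response.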
# [2] = test system: astro; test: Drug repurposing screens with cells derived from glioblastoma tumor samples (AID 1345199); conditions: viability, ATP luminescence, 48 h; series mostly up to 45.9 µM; further: nearly all actives have a fitted effect of over 40% in size; further: potency means the concentration at half of the fitted maximal effect
# Method in brief: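 Primary testing used CD133+ neurospheres from four GBM patients, seven concentrations, 48 h exposure and ATP-based viability; confirmation added three slower-growing patient lines.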
# [3] = qHTS to identify inhibitors of the type 1 interferon - major histocompatibility complex class I in skeletal muscle: primary screen against the NCATS Mechanism Interrogation Plate v5.0 (MIPE) Libary (AID 1347411); further: nearly all actives have a fitted effect of over 65% in size; further: potency means the concentration at half of the fitted maximal effect;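 on activity change, negative = inhibition: plate controls were vehicle for no effect and reference inhibitor for full effect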
# Method in brief: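 HLA-B HiBit myoblasts, dexamethasone-free medium + 4 ng/ml IFN-b, 24 h compound, 11-pt 1:3 from 46 uM final. Readout: Nano-Glo HiBiT lytic luminescence after 10 min lysis, RT.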
# [4] = test system: Zika virus NS2B-NS3 protease; test: Primary screen GU AMC qHTS for Zika virus inhibitors (AID 1347154); further: nearly all actives have a fitted effect of over 70% in size; further: potency means the concentration at half of the fitted maximal effect;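 on activity change, negative = inhibition: 0% = no-inhibitor control and -100% = no-enzyme control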
# Method in brief: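 Fluorogenic AMC-substrate cleavage by noncovalent NS2B-NS3 protease complex (25 nM, pH 8.0 Tris buffer with Tween 20) followed for 15 minutes at room temperature (~20% conversion). Percent inhibition from ex340/em450 signal change, fitted by 4-parameter Hill equation.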
# [5] = qHTS Assay for Identifying Gametocytocidal Compounds (AID 743244); further: potency means the concentration at half of the fitted maximal effect;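 on max response: on the % scale 0 is the no-effect control and ±100 the full control effect; actives lower the fluorescent signal which means gametocytes are killed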; conditions: P. falciparum 3D7 stage III-V gametocytes, alamarBlue, 72 h; max response: stronger effect = lower value
# Method in brief: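 Using 20,000 stage III–V 3D7 gametocytes per well, compounds were incubated 72 h under 37 °C/5% CO2. Viability was then assessed by 24 h alamarBlue reduction, measured fluorometrically at 525/598 nm.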
# [6] = qHTS assay to identify inhibitors of the type 1 interferon - major histocompatibility complex class I in skeletal muscle: Counter screen cell viability and HiBit confirmation (AID 1347412); conditions: iHSKM muscle cells + IFN-b, HiBiT or CellTiter-Glo, 24 h; for activity change, negative = inhibition: at 45.9 µM (top of the series); further: potency means the concentration at half of the fitted maximal effect; on activity change, negative = inhibition: on the % scale 0 is the no-effect control and ±100 the full control effect; on all read-outs here: nearly all actives have a fitted effect of over 60% in size
# Method in brief: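 HLA-B*08:01–HiBiT knock-in immortalized human myoblasts (C25cl48) stimulated with 4.0 ng/ml human IFN-beta and dosed with compound in a 12-point 1:3 titration (top final 46 uM). After 24 hrs at 37 C, HiBiT lytic luminescence or CellTiter Glo ATP read out.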
# [7] = Primary qHTS for small molecule stabilizers of the endoplasmic reticulum resident proteome: Secreted ER Calcium Modulated Protein (SERCaMP) assay (AID 1508630); further: on the % scale 0 is the no-effect control and ±100 the full control effect
# Method in brief: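 The SH-SY5Y reporter protocol was run at 3 concentrations up to 38.3 uM (primary) or 11 concentrations (follow-up): 16 h compound, 100 nM thapsigargin for 4 h, then extracellular luciferase luminescence.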
# [8] = molecular target: Catechol O-methyltransferase (Homo sapiens) (UniProt P21964); test: Confirmatory Screen for Target Class Profiling of Small Molecule Inhibitors of Methyltransferases (AID 1745852; calls by dose curve; further: potency means the concentration at half of the fitted maximal effect; on activity change, negative = inhibition: on the % scale 0 is the no-effect control and ±100 the full control effect); conditions: MTase-Glo luminescence, SAH detection, recombinant enzyme; measured here: COMT max response; stronger effect = lower value
# [9] = molecular target: Guanidinoacetate N-methyltransferase (Homo sapiens) (UniProt Q14353); test: as above; conditions: activity change, negative = inhibition: at 57.3 µM (top of the series) unless noted
# [10] = molecular target: Nicotinamide N-methyltransferase (Homo sapiens) (UniProt P40261); test: as above; conditions: MTase-Glo luminescence, SAH detection, recombinant enzyme; measured here: NNMT max response; stronger effect = lower value
# [11] = molecular target: Phenylethanolamine N-methyltransferase (Homo sapiens) (UniProt P11086); test: as above; conditions: MTase-Glo luminescence, SAH detection, recombinant enzyme; measured here: PNMT max response; stronger effect = lower value
# [12] = molecular target: Cytochrome P450 2D6 (Homo sapiens) (UniProt P10635); test: Cytochrome P450 family 2 subfamily D member 6 (CYP2D6) small molecule antagonists: luciferase biochemical (cell-free) qHTS assay (AID 1645840; active means well fitted curve in the direction sought with a large enough effect in the repeat runs; an effect the other way counts as inactive or inconclusive; further: on the % scale 0 is the no-effect control and ±100 the full control effect; nearly all actives have a fitted effect of over 55% in size)
# Method in brief: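 P450-Glo CYP2D6 system: proluciferin substrate converted by enzyme to luciferin, read by luminescence proportional to activity. Enzyme-substrate mix with compound 10 min at room temperature, then NADPH regeneration 1 h before detection reagent.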
# [13] = molecular target: Cytochrome P450 2C9 (Homo sapiens) (UniProt P11712); test: Cytochrome P450 family 2 subfamily C member 9 (CYP2C9) small molecule antagonists: luciferase biochemical (cell-free) qHTS assay (AID 1645842; active means well fitted curve in the direction sought with a large enough effect in the repeat runs; an effect the other way counts as inactive or inconclusive; further: nearly all actives have a fitted effect of over 55% in size; further: potency means the concentration at half of the fitted maximal effect; on activity change, negative = inhibition: on the % scale 0 is the no-effect control and ±100 the full control effect)
# Method in brief: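 P450-Glo CYP2C9 system: proluciferin substrate with enzyme in mix containing 0.4% BSA, 10 min at room temperature, then NADPH regeneration solution added and incubated 1 h at 37C. Detection reagent stopped reaction; luminescence read after 20 min as RLU.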
# Chain of Luciferin 4-monooxygenase (Photinus pyralis) (P08659 whole entry, looked up): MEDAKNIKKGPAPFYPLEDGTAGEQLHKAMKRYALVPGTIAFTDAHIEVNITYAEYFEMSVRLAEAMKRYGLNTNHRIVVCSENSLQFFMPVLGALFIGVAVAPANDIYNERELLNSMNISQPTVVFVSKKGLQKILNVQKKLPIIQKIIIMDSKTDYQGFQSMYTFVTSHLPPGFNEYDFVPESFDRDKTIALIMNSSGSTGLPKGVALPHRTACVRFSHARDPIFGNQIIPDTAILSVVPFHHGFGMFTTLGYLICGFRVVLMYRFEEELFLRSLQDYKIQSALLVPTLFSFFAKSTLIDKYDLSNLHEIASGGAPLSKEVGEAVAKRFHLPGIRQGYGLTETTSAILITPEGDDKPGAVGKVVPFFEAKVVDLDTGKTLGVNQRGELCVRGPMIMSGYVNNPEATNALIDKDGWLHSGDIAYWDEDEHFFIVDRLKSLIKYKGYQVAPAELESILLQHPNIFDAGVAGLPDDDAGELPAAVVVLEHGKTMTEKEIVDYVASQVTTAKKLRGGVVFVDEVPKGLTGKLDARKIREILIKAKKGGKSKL
# Chain of Phenylethanolamine N-methyltransferase (Homo sapiens) (P11086 whole entry, looked up): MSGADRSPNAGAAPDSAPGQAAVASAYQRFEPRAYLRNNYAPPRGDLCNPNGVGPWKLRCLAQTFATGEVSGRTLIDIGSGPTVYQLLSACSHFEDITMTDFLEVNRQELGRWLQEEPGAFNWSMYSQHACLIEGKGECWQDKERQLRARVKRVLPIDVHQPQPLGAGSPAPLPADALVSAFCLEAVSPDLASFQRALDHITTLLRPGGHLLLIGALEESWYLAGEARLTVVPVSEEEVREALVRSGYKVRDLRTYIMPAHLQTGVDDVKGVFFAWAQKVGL
# Chain of Nicotinamide N-methyltransferase (Homo sapiens) (P40261 whole entry, looked up): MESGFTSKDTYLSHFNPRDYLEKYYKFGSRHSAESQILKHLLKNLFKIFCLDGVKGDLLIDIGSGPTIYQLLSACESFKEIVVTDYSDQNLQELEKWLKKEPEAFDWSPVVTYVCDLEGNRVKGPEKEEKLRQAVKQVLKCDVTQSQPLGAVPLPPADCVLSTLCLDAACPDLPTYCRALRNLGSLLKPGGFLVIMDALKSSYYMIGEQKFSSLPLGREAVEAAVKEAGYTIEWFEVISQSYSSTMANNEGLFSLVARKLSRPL
# Chain of Catechol O-methyltransferase (Homo sapiens) (P21964 whole entry, looked up): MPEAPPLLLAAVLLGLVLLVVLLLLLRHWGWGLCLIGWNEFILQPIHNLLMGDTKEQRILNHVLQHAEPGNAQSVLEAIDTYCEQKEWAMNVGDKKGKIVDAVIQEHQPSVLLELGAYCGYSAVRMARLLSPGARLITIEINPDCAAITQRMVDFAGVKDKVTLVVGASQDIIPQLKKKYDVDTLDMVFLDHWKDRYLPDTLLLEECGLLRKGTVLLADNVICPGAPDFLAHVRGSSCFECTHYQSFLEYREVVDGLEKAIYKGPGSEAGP
# Chain of Cytochrome P450 2C9 (Homo sapiens) (P11712 whole entry, looked up): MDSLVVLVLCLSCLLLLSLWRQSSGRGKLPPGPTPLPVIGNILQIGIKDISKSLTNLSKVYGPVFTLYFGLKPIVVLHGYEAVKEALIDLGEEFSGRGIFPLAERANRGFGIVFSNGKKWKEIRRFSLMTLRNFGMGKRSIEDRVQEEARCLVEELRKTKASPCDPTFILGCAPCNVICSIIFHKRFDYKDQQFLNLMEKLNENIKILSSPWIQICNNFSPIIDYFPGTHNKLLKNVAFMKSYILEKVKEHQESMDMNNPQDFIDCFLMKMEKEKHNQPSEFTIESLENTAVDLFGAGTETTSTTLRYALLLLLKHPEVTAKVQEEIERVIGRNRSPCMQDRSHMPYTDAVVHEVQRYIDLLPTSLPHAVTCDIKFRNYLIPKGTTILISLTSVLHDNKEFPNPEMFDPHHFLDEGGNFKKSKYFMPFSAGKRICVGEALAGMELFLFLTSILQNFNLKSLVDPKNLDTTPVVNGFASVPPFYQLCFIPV
# Chain of Cytochrome P450 2D6 (Homo sapiens) (P10635 whole entry, looked up): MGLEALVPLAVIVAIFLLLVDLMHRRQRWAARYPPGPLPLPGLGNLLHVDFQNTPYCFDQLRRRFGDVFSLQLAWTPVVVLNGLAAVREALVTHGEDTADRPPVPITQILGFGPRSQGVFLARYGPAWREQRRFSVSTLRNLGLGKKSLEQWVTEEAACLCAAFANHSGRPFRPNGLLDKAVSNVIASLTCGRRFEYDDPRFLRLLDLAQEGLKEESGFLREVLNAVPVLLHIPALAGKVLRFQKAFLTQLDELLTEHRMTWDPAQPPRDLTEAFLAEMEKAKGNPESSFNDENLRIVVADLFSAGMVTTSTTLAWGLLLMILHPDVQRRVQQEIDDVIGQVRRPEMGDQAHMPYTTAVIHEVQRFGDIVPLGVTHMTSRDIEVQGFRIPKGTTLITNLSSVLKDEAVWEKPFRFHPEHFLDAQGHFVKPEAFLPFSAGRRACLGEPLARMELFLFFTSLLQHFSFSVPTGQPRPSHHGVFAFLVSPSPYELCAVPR
smiles,measurement,setting,value
CN1CCN(CCC=C2c3ccccc3Sc3ccc(S(=O)(=O)N(C)C)cc32)CC1,Potency,[1],inactive
same,Potency,[2],31.6 µM (active)
COc1c(Nc2ncc(Cl)c(N[C@H]3[C@H](C(N)=O)[C@@H]4C=C[C@@H]3C4)n2)ccc2c1CCC(N1CCOCC1)CC2 (stereo partly specified),Potency,[3],inactive
C#Cc1cccc(Nc2ncnc3cc(OC)c(OC)cc23)c1,Potency,[4],inactive
O=C(O)c1ccc2c3c1cccc3c(=O)n1c3ccccc3nc21,Potency,[4],inactive
CCCCCCCC[N+](C)(C)CCCCCCCC,Potency,[1],inactive
same,Potency,[5],7.94 µM (active) and 8.91 µM (active)
same,Potency,[2],20 µM (active) and 12.6 µM (active)
O=C1NC(=O)/C(=C/c2ccc3nccc(-c4ccncc4)c3c2)S1,Potency,[3],0.829 µM (active)
same,Potency,[6]; HiBiT,4.97 µM (active)
C#C[C@]1(OC(C)=O)CC[C@H]2[C@@H]3CCC4=CC(=O)CC[C@@H]4[C@H]3CC[C@@]21C,max response,[5],-3.45% (inactive)
O=C(Nc1cc(Oc2cc(F)c(NC(=O)C3(C(=O)Nc4ccc(F)cc4)CC3)cc2F)ccn1)C1CC1,Potency,[3],18.6 µM (active)
N[C@@H](C(=O)N[C@@H]1C(=O)N2C(C(=O)O)=C(CSc3cn[nH]n3)CS[C@H]12)c1ccc(O)cc1,max response,[5],-0.063% (inactive)
same,Potency,[2],inactive
CCOC(=O)CN[C@@H](C(=O)N1CC[C@H]1C(=O)NCc1ccc(/C(N)=N/O)cc1)C1CCCCC1,Potency,[1],inactive
same,max response,[5],9.4% (inactive)
same,Potency,[2],inactive
CS(=O)(=O)CCNCc1nc(-c2ccc3ncnc(Nc4ccc(OCc5cccc(F)c5)c(Cl)c4)c3c2)cs1,Potency,[4],inactive
COc1cc(F)ccc1-c1ncnc(Nc2cccc(CS(C)(=N)=O)c2)n1 (stereo unspecified),Potency,[3],2.34 µM (active)
same,Potency,[6]; HiBiT,0.991 µM (active)
same,"activity change, negative = inhibition",[6]; Viability,-16.3% (inactive)
C[C@H]1COCCN1c1cc(C2(S(=O)(=O)C3CC3)CC2)nc(-c2ccc(NC(=S)NCCO)cc2)n1,Potency,[3],0.208 µM (active)
C/C1=C2N=C(/C=C3N=C(/C(C)=C4\[N-]C(C(CC(N)=O)C4(C)CCC(=O)NCC(C)OP(=O)([O-])OC4C(CO)OC(n5cnc6cc(C)c(C)cc65)C4O)C4(C)N=C1C(CCC(N)=O)C4(C)CC(N)=O)C(CCC(N)=O)C\3(C)C)C(CCC(N)=O)C/2(C)CC(N)=O.[CH3-].[Co+3] (stereo unspecified),Potency,[5],22.4 µM (active)
CCc1c(C(=O)NNC(=O)[C@@H](O)c2cc(F)cc(F)c2)ccc(O)c1C,Potency,[3],inactive
C=C1C(=O)O[C@H]2[C@H]1CC/C(C)=C\CC[C@@]1(C)O[C@@H]21,Potency,[2],20 µM (active)
CN1CCC(c2c(O)cc(O)c3c(=O)cc(-c4ccccc4Cl)oc23)C1CO (stereo unspecified),Potency,[3],0.739 µM (active)
same,Potency,[6]; HiBiT,0.787 µM (active)
same,"activity change, negative = inhibition",[6]; Viability,-2.93% (inactive)
CCOC(=O)CCC(=O)O[C@H]1[C@H](O[C@@H]2[C@@H](C)[C@H](O[C@H]3C[C@@](C)(OC)[C@@H](O)[C@H](C)O3)[C@@H](C)C(=O)O[C@H](CC)[C@@](C)(O)[C@H](O)[C@@H](C)C(=O)[C@H](C)C[C@@]2(C)O)O[C@H](C)C[C@@H]1N(C)C,max response,[5],-6.05% (inactive)
same,Potency,[2],inactive
Cn1cc(C2=C(c3cn(CCCSC(=N)N)c4ccccc34)C(=O)NC2=O)c2ccccc21,Potency,[4],inactive
same,Potency,[7],inactive
CCC(=O)O[C@H]1CC[C@H]2[C@@H]3CCc4cc(O)ccc4[C@H]3CC[C@]12C,max response,[5],3.09% (inactive)
same,Potency,[2],12.6 µM (active)
C=CC(=O)Nc1cccc(C)c1Nc1ncc2cc(-c3c(Cl)c(OC)cc(OC)c3Cl)ccc2n1,Potency,[3],11.7 µM (active)
same,Potency,[6]; HiBiT,15.7 µM (active)
same,"activity change, negative = inhibition",[6]; Viability,1.08% (inactive)
C=C1/C(=C\C=C2/CCC[C@]3(C)[C@@H]([C@H](C)OCCC(C)(C)O)CC[C@@H]23)C[C@@H](O)C[C@@H]1O,max response,[5],-1.53% (inactive)
COc1ccc(C(=O)Nc2sc3c(c2C(N)=O)CCCC3)cc1OC,Potency,[4],inactive
same,Potency,[7],inactive
CC1(C)N=C(N)N=C(N)N1c1ccc(Cl)cc1,Potency,[1],inactive
same,max response,[5],-2.29% (inactive)
same,Potency,[2],inactive
C=CC(=O)c1ccc2ccccc2c1,Potency,[4],inactive
same,Potency,[7],inactive
CCN(CC)C(=O)c1cc(S(=O)(=O)Cc2ccccc2)c(N2CCC(c3ccccc3)CC2)cc1N(CC)CCN(C)C,Potency,[2],12.6 µM (active)
CCCCCCCCCCCCCCCCSCC(COC)COP(=O)([O-])OCC[N+](C)(C)C (stereo unspecified),Potency,[1],inactive
same,max response,[5],-10.5% (inactive)
same,Potency,[2],inactive
C[N+]1(C)CCN(CC(O)(c2ccccc2)C2CCCCC2)CC1 (stereo unspecified),max response,[5],-2.89% (inactive)
same,Potency,[2],inactive
COc1cc([C@@H]2c3cc4c(cc3C(O[C@@H]3O[C@@H]5CO[C@@H](C)O[C@H]5[C@H](O)[C@H]3O)C3COC(=O)[C@@H]32)OCO4)cc(OC)c1OP(=O)(O)O (stereo partly specified),max response,[5],4.76% (inactive) and -12.7% (inactive)
O=c1[nH]ccc2c(S(=O)(=O)N3CCCNCC3)cccc12,Potency,[4],26.7 µM (active)
CC[C@@]1(O)C[C@H](O[C@H]2C[C@H](N(C)C)[C@H](O[C@H]3C[C@H](O)[C@H](O[C@H]4CCC(=O)[C@H](C)O4)[C@H](C)O3)[C@H](C)O2)c2c(cc3c(c2O)C(=O)c2c(O)cccc2C3=O)[C@H]1C(=O)OC,Potency,[5],0.112 µM (active)
same,Potency,[2],0.447 µM (active)
NC(=O)c1sc(-c2ccsc2)cc1N,Potency,[4],inactive
S=c1ssc2c1CCC2,activity,[8],-2.41%
same,"activity change, negative = inhibition",[9],0%
same,activity,[10],-69.9%
same,activity,[11],-71%
Cc1cc(I)ccc1Nc1c(C(=O)NOCC2CC2)cc(F)c(F)c1F,Potency,[7],inactive
C[C@@H]1N=C(N)NC(N(C)C)=N1,Potency,[3],inactive
NC(=O)c1nc(F)c[nH]c1=O,Potency,[3],inactive
O=C(NOCCO)c1ccc2cncn2c1Nc1ccc(I)cc1F,Potency,[3],inactive
CNS(=O)(=O)c1ccc2c(c1)/C(=C/c1[nH]c3c(c1CCCN1CCN(C)CC1)CCCC3)C(=O)N2,Potency,[3],20.8 µM (active)
CN1CCN(Cc2ccc(Nc3ncc(Cl)c(Nc4ccccc4S(=O)(=O)N(C)C)n3)cc2)CC1,Potency,[3],0.151 µM (active)
CC1CN(CC(=O)Nc2ccc3c(c2)Cc2cccc(-c4cc(=O)cc(N5CCOCC5)o4)c2S3)CC(C)O1 (stereo unspecified),Potency,[12],inactive
same,Potency,[13],2.68 µM (active)
CC(=O)Nc1ccc(C(=O)NC(C)(C)C)cc1,Potency,[3],inactive
O=C(Nc1cccc(Nc2cc(Nc3cccc(C(F)(F)F)c3)ncn2)c1)C1CC1,activity,[8],-58%
same,Potency,[9],21.5 µM (active)
same,activity,[10],-68.1%
same,activity,[11],-61.4%
Cc1[nH]c(/C=C2\C(=O)Nc3ccccc32)c(C)c1CCC(=O)O,Potency,[13],inactive
CC(C)C(N)C(=O)OCC(CO)OCn1cnc2c(=O)[nH]c(N)nc21 (stereo unspecified),Potency,[3],inactive
N#Cc1ccc(-c2c(-c3ncn[nH]3)sc(N3CCOCC3)c2C#N)c(F)c1,"activity change, negative = inhibition",[6]; HiBiT,-34.7% (inactive)
